Read-out in assay [1]: Tissue Factor, F3 (gene 2152)
Description: BSK_CASM3C_TissueFactor: BioMAP Diversity Plus: CASM3C Assay for Tissue Factor Biomarker Activity (AID 2283052).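 Further: cell surface tissue factor protein level read by ELISA.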 The note with it: primary human coronary artery smooth muscle cells; actives raise or lower the signal.

Read-out in assay [2]: Urokinase-type plasminogen activator receptor (uPAR), PLAUR (gene 5329)
The assay is described as follows: BSK_CASM3C_uPAR: BioMAP Diversity Plus: CASM3C Assay for Urokinase-type plasminogen activator receptor (uPAR) Biomarker Activity (AID 2283054).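 Further: cell-surface uPAR protein level quantified by ELISA.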 The note with it: primary human coronary artery smooth muscle cells; actives raise or lower the signal.

Read-out in assay [3]: Collagen III, COL3A1 (gene 1281)
The assay is described as follows: BSK_hDFCGF_CollagenIII: BioMAP Diversity Plus: hDFCGF Assay for Collagen III Biomarker Activity (AID 2283056). The note with it: primary human foreskin fibroblasts; actives raise or lower the signal. In a few lines:
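ELISA readout of Collagen III in human dermal (foreskin) fibroblasts, taken 24 h post-treatment. Gain or loss relative to DMSO vehicle fitted in both directions.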

Read-out in assay [4]: Epidermal growth factor receptor (EGFR), EGFR (gene 1956)
Description: BSK_hDFCGF_EGFR: BioMAP Diversity Plus: hDFCGF Assay for Epidermal growth factor receptor (EGFR) Biomarker Activity (AID 2283057). The note with it: primary human foreskin fibroblasts; actives raise or lower the signal. In short, it runs like this:
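Primary human foreskin fibroblasts (hDFCGF system), sampled 24 h after dosing; EGFR quantified by ELISA. Bidirectional fit relative to DMSO baseline; SRB total-protein staining in parallel cultures for cytotoxicity.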

Read-out in assay [5]: Interleukin-8 (IL8), CXCL8 (gene 3576)
The assay is described as follows: BSK_hDFCGF_IL8: BioMAP Diversity Plus: hDFCGF Assay for Interleukin-8 (IL8) Biomarker Activity (AID 2283058). The note with it: primary human foreskin fibroblasts; actives raise or lower the signal. In short, it runs like this:
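IL-8 levels read by ELISA at 24 hours after dosing human skin fibroblast cultures. Parallel SRB staining assessed overt cytotoxicity, and gain or loss of signal was fitted against DMSO control.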

Assay [6] is described as follows: BSK_hDFCGF_Proliferation: Cell Proliferation Assessment in the BioMAP Diversity Plus: hDFCGF Assay (AID 2283059).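 Further: curves fitted for both rise and fall of signal versus DMSO baseline.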 The note with it: primary human foreskin fibroblasts. In short, it runs like this:
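Primary human foreskin fibroblasts, sub-confluent; […]; 10% TCA fix, 0.1% SRB stain, A560 total protein. Gain/loss fitted bidirectionally vs DMSO control.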

Assay [7] can be described thus: BSK_hDFCGF_SRB: Viability Assessment in the BioMAP Diversity Plus: hDFCGF Assay (AID 2283061).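 Further: cells exposed to compound for 24 h before the read.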 The note with it: primary human foreskin fibroblasts. In a few lines: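 Viability was read as total protein: after 10% TCA fixation, wells were stained with 0.1% sulforhodamine B and read at 560 nm. Primary human foreskin fibroblasts were dosed for 24 h, with bidirectional fitting versus DMSO.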

Read-out in assay [8]: Vascular cell adhesion molecule 1 (VCAM1), VCAM1 (gene 7412)
Description: BSK_hDFCGF_VCAM1: BioMAP Diversity Plus: hDFCGF Assay for Vascular cell adhesion molecule 1 (VCAM1) Biomarker Activity (AID 2283065).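 On AC50: VCAM-1 protein level quantified by ELISA after 24 h chemical exposure.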 The note with it: primary human foreskin fibroblasts; actives raise or lower the signal. In a few lines:
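ELISA readout of VCAM-1 on human dermal fibroblast primary cultures, 24 h after chemical exposure. Gain or loss of signal fitted in both directions against DMSO baseline.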

Read-out in assay [9]: Plasminogen activator inhibitor-1 (PAI1), SERPINE1 (gene 5054)
Description: BSK_hDFCGF_PAI1: BioMAP Diversity Plus: hDFCGF Assay for Plasminogen activator inhibitor-1 (PAI1) Biomarker Activity (AID 2283066). The note with it: primary human foreskin fibroblasts; actives raise or lower the signal. In short, it runs like this: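 Human foreskin fibroblast primary cells, 24 h chemical exposure; PAI-1 measured by ELISA. Bidirectional fitting relative to DMSO; parallel cultures stained with SRB for total protein to flag overt cytotoxicity.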

Read-out in assay [10]: Intercellular Adhesion Molecule 1 (ICAM1), ICAM1 (gene 3383)
Description: BSK_KF3CT_ICAM1: BioMAP Diversity Plus: KF3CT Assay for Intercellular Adhesion Molecule 1 (ICAM1) Biomarker Activity (AID 2283067). The note with it: primary human keratinocytes with fibroblasts; actives raise or lower the signal. In short, it runs like this:
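Cell-surface ICAM-1 was measured by ELISA 24 h after dosing primary human skin keratinocytes co-cultured with fibroblasts. Parallel SRB staining tracked overt cytotoxicity. Gain or loss of signal was fitted relative to DMSO.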

Read-out in assay [11]: Interferon-gamma inducible Protein 10 (IP10), CXCL10 (gene 3627)
Description: BSK_KF3CT_IP10: BioMAP Diversity Plus: KF3CT Assay for Interferon-gamma inducible Protein 10 (IP10) Biomarker Activity (AID 2283068). The note with it: primary human keratinocytes with fibroblasts; actives raise or lower the signal. In short, it runs like this: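 In a primary skin co-culture of keratinocytes and fibroblasts, IP-10 is quantified by ELISA at 24 h after dosing. SRB staining of parallel wells monitors overt toxicity. Curves are fitted both directions against DMSO.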

A short description of assay [12]: BSK_KF3CT_SRB: Viability Assessment in the BioMAP Diversity Plus: KF3CT Assay (AID 2283069).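 Further: total protein by sulforhodamine B staining as a cytotoxicity measure; read 24 h after compound addition.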 The note with it: primary human keratinocytes with fibroblasts. In short, it runs like this: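 Keratinocytes co-cultured with foreskin fibroblasts (human primary); chemical added, 24 h; fix 10% TCA, stain 0.1% SRB, A560. Bidirectional fit vs DMSO.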
Read-out in assay [13]: Interleukin-1 alpha (IL1a), IL1A (gene 3552)
Description: BSK_KF3CT_IL1a: BioMAP Diversity Plus: KF3CT Assay for Interleukin-1 alpha (IL1a) Biomarker Activity (AID 2283070). The note with it: primary human keratinocytes with fibroblasts; actives raise or lower the signal. In short, it runs like this:
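Chemicals were dosed onto co-cultured human keratinocytes and foreskin fibroblasts, IL-1a was quantified by ELISA at 24 h, and activity was fitted in both directions relative to DMSO controls.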

Read-out in assay [14]: TIMP metallopeptidase inhibitor 2 (TIMP2), TIMP2 (gene 7077)
Description: BSK_KF3CT_TIMP2: BioMAP Diversity Plus: KF3CT Assay for TIMP metallopeptidase inhibitor 2 (TIMP2) Biomarker Activity (AID 2283071). The note with it: primary human keratinocytes with fibroblasts; actives raise or lower the signal. In a few lines: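 Co-culture of human primary keratinocytes and foreskin fibroblasts, measured 24 h after chemical dosing. TIMP-2 quantified by ELISA and fitted in both directions relative to DMSO. Cytotoxicity checked in parallel cultures by SRB total-protein staining.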

Read-out in assay [15]: C-C motif chemokine 2 (Homo sapiens) (UniProt P13500)
The assay is described as follows: BSK_KF3CT_MCP1: BioMAP Diversity Plus: KF3CT Assay for Monocyte Chemoattractant Protein 1 (MCP1/CCL2) Biomarker Activity (AID 2283073). The note with it: primary human keratinocytes with fibroblasts; actives raise or lower the signal. In short, it runs like this: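 ELISA read-out of MCP-1, 24 h post-dose, in primary human skin keratinocytes co-cultured with fibroblasts. Parallel SRB staining monitors cytotoxicity; changes fitted both directions relative to DMSO.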

Read-out in assay [16]: Matrix Metallopeptidase 9 (MMP9), MMP9 (gene 4318)
The assay is described as follows: BSK_KF3CT_MMP9: BioMAP Diversity Plus: KF3CT Assay for Matrix Metallopeptidase 9 (MMP9) Biomarker Activity (AID 2283074).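 On AC50: MMP9 protein level quantified by ELISA in the co-culture.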 The note with it: primary human keratinocytes with fibroblasts; actives raise or lower the signal. In a few lines:
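Human keratinocyte/foreskin fibroblast co-culture; compound added; 24 h; MMP-9 by ELISA; bidirectional fit vs DMSO baseline.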

Read-out in assay [17]: urokinase plasminogen activator (uPA), PLAU (gene 5328)
Description: BSK_KF3CT_uPA: BioMAP Diversity Plus: KF3CT Assay for urokinase plasminogen activator (uPA) Biomarker Activity (AID 2283075). The note with it: primary human keratinocytes with fibroblasts; actives raise or lower the signal. In short, it runs like this:
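ELISA readout of uPA, analyzed for signal gain or loss relative to DMSO, from a human primary keratinocyte–foreskin fibroblast co-culture measured 24 h after chemical treatment.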

Read-out in assay [18]: E-selectin (Homo sapiens) (UniProt P16581)
The assay is described as follows: BSK_LPS_Eselectin: BioMAP Diversity Plus: LPS Assay for Eselectin Biomarker Activity (AID 2283077). The note with it: primary human HUVEC with PBMC; actives raise or lower the signal. In a few lines: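 E-selectin ELISA on LPS-stimulated endothelial cell/PBMC co-cultures, read 24 h post-treatment; gains and losses fitted against DMSO. Parallel SRB staining (0.1% SRB after 10% TCA fixation, 560 nm) flags overt cytotoxicity.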

Read-out in assay [19]: Interleukin-8 (IL8), CXCL8 (gene 3576)
The assay is described as follows: BSK_LPS_IL8: BioMAP Diversity Plus: LPS Assay for Interleukin-8 (IL8) Biomarker Activity (AID 2283078). The note with it: primary human HUVEC with PBMC; actives raise or lower the signal. In a few lines:
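ELISA read-out of IL-8 after 24 h chemical treatment of LPS-activated endothelial/PBMC human primary co-cultures. Changes either up or down relative to DMSO; overt cytotoxicity checked by sulforhodamine B staining in parallel wells.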

A short description of assay [20]: BSK_LPS_SRB: Viability Assessment in the BioMAP Diversity Plus: LPS Assay (AID 2283079).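 Further: total protein by sulforhodamine B absorbance as a cytotoxicity measure; measured one day after compound addition.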 The note with it: primary human HUVEC with PBMC. In a few lines:
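SRB viability endpoint: cells fixed with 10% TCA, stained with 0.1% SRB, read at 560 nm, 24 h post-dose. HUVEC/PBMC co-culture; signal change in either direction scored relative to DMSO.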

SMILES strings stand for the structures. Active and inactive are the calls of the source. How the source made its calls: active means hit-call score of the fitted dose curve at least 0.9, where 1 is the maximum; inactive means score below 0.9.

Chain of E-selectin (Homo sapiens) (P16581 whole entry, looked up): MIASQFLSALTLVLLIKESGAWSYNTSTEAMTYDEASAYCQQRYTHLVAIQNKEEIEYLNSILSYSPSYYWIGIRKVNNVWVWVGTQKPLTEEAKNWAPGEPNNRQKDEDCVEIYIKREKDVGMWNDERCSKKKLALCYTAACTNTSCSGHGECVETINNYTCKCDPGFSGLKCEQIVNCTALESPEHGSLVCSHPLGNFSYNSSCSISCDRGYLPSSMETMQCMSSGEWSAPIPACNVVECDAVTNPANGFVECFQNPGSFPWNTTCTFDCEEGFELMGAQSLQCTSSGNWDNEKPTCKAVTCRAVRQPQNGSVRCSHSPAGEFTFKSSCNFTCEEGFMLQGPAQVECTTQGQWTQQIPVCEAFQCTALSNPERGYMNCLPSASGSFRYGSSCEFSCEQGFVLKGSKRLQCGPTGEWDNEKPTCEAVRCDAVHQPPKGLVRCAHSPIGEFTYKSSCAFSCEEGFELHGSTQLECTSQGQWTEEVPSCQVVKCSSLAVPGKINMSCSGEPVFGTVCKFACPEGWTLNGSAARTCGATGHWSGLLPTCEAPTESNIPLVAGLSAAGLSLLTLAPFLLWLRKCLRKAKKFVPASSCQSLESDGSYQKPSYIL

As a reminder, the AC50 is the concentration giving half of the maximal activity seen. Turning to `CN(C)c1ccc(C(c2ccccc2)c2ccc(N(C)C)cc2)cc1`, the AC50 in assay [1] was 7.33 µM (active); in [3], 10.7 µM (active); in assay [6] it was 3.87 µM (active); in [16], 13.6 µM (active); in [18] it was 15.6 µM (active); in assay [19], 15.2 µM (active). Further, in assay [20], the AC50 was 12.5 µM (active). Moreover, the outcome in assay [2], in assay [4], in assay [5], in assay [7], in assay [8] and in assay [9] was inactive. Further, the outcome in [10], in assay [11], in [12], in [13], in assay [14] and in assay [15] was inactive. The outcome in [17] was inactive.

Take `CN(C)CCC(c1ccc(Cl)cc1)c1ccccn1` (stereo not given): the result in [1], in assay [2], in [3], in [4], in [5] and in assay [6] was inactive. Moreover, the result in [7], in assay [8], in [9], in [10], in [11] and in assay [12] was inactive. The result in assay [13], in [14], in assay [15], in assay [16], in assay [17] and in assay [18] was inactive. Moreover, the result in assay [19] and in assay [20] was inactive.

In the case of `CCCCCCCCCCC1CO1` (stereo not given), the AC50 in assay [1] was 30.2 µM (active); in assay [2], 34.3 µM (active); in [3] it was 20 µM (active); in assay [5], 28.5 µM (active); in assay [6] it was 20 µM (active); in [7] it was 27.6 µM (active). For the same compound, the AC50 in assay [8] was 25.7 µM (active); in assay [9], 20 µM (active); in [10] it was 29.3 µM (active); in [11], 4.61 µM (active); in assay [12], 33.4 µM (active); in assay [13], 25.3 µM (active). Further, the concentration at half-maximal activity (AC50) in [14] was 24.2 µM (active); in assay [15], 20 µM (active); in assay [16] it was 36.1 µM (active); in assay [17] it was 28 µM (active); in assay [18], 36.1 µM (active); in assay [19], 37.5 µM (active). In addition, the AC50 in assay [20] is 20 µM (active). For the same compound, in assay [4], the outcome was inactive.

Turning to `Cc1cc(-n2nc3ccc(Cl)cc3n2)c(O)c(C(C)(C)C)c1`, the result in assay [1], in assay [2], in [3], in assay [4], in assay [5] and in assay [6] was inactive. In addition, the result in [7], in [8], in assay [9], in assay [10], in [11] and in assay [12] was inactive. In addition, the outcome in assay [13], in [14], in assay [15], in assay [16], in assay [17] and in assay [18] was inactive. Besides, the outcome in [19] and in [20] was inactive.

The values are drawn from PubChem BioAssay (EPA / NIEHS).
